Assay results from PubChem BioAssay (NCI).
The panel holds about 79,000 compounds, 15% with a hit somewhere; the sample as a whole holds those more often. Calls of active or inactive are those of the source. Cut-off read from the data, not from the text of the source: active = growth inhibition above about 70%; inactive = the rest.

Tests used:
[1] = NCI Yeast Anticancer Drug Screen. Data for the rad50 strain (AID 155);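 note: 0% = growth of vehicle-only cultures of the same strain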; conditions: S. cerevisiae rad50 strain growth inhibition, hits give high values
How it was run: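 Genetically altered yeast (DNA repair pathway); compound treatment; growth inhibition vs vehicle ctrl.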

[2] = NCI Yeast Anticancer Drug Screen. Data for the mec2-1 strain (AID 157); conditions: S. cerevisiae mec2-1 strain, hits give high values
How it was run: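 Compounds were applied to mec2-1 yeast cells. Their growth was then compared with that of vehicle-treated cultures to give growth inhibition.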

[3] = NCI Yeast Anticancer Drug Screen. Data for the sgs1 mgt1 strain (AID 161);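 note: 0% = growth of cultures given vehicle only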; conditions: S. cerevisiae sgs1 mgt1 strain, hits give high values
How it was run: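 Yeast cells carrying a defined DNA-repair defect were exposed to test compounds. Growth inhibition was measured relative to vehicle-treated controls.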

[4] = NCI Yeast Anticancer Drug Screen. Data for the cln2 rad14 strain (AID 165);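 note: 0% = growth equal to vehicle treated cultures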; conditions: S. cerevisiae cln2 rad14 strain, hits give high values
How it was run: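 Strain: cln2 rad14 yeast, altered in cell cycle control and DNA damage repair. Read-out: growth inhibition vs vehicle.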

[5] = NCI Yeast Anticancer Drug Screen. Data for the bub3 strain (AID 167); conditions: S. cerevisiae bub3 mutant strain, hits give high values
How it was run: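 Yeast carrying a defined mutation is treated with each compound, and growth is compared with that of vehicle-exposed cells to give inhibition.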

[6] = NCI Yeast Anticancer Drug Screen. Data for the mlh1 rad18 strain (AID 175); conditions: S. cerevisiae mlh1 rad18 strain growth inhibition, hits give high values
How it was run: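 A repair-deficient yeast strain is exposed to test compound, and growth is scored relative to vehicle-treated controls.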

[7] = at 5.0 µM (retest, dose inferred, filed as 0.5)
[8] = at 50.0 µM (retest, dose inferred, filed as 5.0)

Measured: growth inhibition

CC(=O)Oc1c(C2CCCCC2)cc([N+](=O)[O-])cc1[N+](=O)[O-]
active: [1]; [7] 96% | [1]; [8] 99% | [1]; at 50.0 µM 99.5% | [2]; [7] 91% | [2]; [8] 99% | [2]; at 50.0 µM 99.7% | [3]; [7] 98% | [3]; [8] 99% | [3]; at 50.0 µM 99.5% | [4]; [7] 79% | [4]; [8] 99% | [4]; at 50.0 µM 98% | [5]; [7] 85% | [5]; [8] 99% | [5]; at 50.0 µM 99.5% | [6]; [7] 97% | [6]; [8] 98% | [6]; at 50.0 µM 99.6%

O=c1c(-c2ccccc2)c(-c2ccccc2)c1=O
inactive: [1]; [7] -98% | [2]; [7] -37% | [3]; [7] -36% | [3]; at 50.0 µM 63.1% | [4]; [7] -49% | [5]; [7] -38% | [6]; [7] -85% | [6]; [8] 69%
active: [1]; [8] 84% | [1]; at 50.0 µM 97.7% | [2]; [8] 89% | [2]; at 50.0 µM 96.2% | [3]; [8] 77% | [4]; [8] 76% | [4]; at 50.0 µM 95.3% | [5]; [8] 84% | [5]; at 50.0 µM 96.8% | [6]; at 50.0 µM 85.5%

Cc1ccc(NC2=CC(=O)C(NO)c3ccccc32)cc1 (stereo not given)
active: [5]; [8] 83% | [6]; [8] 79%
inactive: [1]; [7] 14% | [1]; [8] 66% | [1]; at 50.0 µM 38.6% | [2]; [7] 19% | [2]; [8] 66% | [2]; at 50.0 µM 20.6% | [3]; [7] 16% | [3]; [8] 68% | [3]; at 50.0 µM 35.6% | [4]; [7] 10% | [4]; [8] 40% | [4]; at 50.0 µM 44.5% | [5]; [7] 21% | [5]; at 50.0 µM 21.9% | [6]; [7] 13% | [6]; at 50.0 µM 60.5%

O/N=C(/CCc1ccccc1)c1ccccc1
inactive: [1]; [7] 7% | [2]; [7] 2% | [3]; [7] 5% | [4]; [7] -2% | [4]; [8] 56% | [5]; [7] -2% | [6]; [7] 2%
active: [1]; [8] 84% | [1]; at 50.0 µM 97.1% | [2]; [8] 70% | [2]; at 50.0 µM 97% | [3]; [8] 76% | [3]; at 50.0 µM 97.2% | [4]; at 50.0 µM 93.2% | [5]; [8] 71% | [5]; at 50.0 µM 95.7% | [6]; [8] 71% | [6]; at 50.0 µM 97.2%

CN1C(=O)[C@@H]2N(N(C)C1=O)[C@@]1(Br)C(=O)N(C)C(=O)[C@@]21Br
active: [1]; [8] 78% | [1]; at 50.0 µM 92.5% | [2]; at 50.0 µM 79% | [3]; [8] 84% | [3]; at 50.0 µM 87.8% | [5]; at 50.0 µM 94.5% | [6]; [8] 91% | [6]; at 50.0 µM 97.8%
inactive: [1]; [7] 18% | [2]; [7] 4% | [2]; [8] 57% | [3]; [7] 18% | [4]; [7] 4% | [4]; [8] 24% | [4]; at 50.0 µM 67.8% | [5]; [7] 1% | [5]; [8] 53% | [6]; [7] 14%

CCCCOS(=O)(=O)c1ccc(C)cc1
inactive: [1]; [7] -7% | [1]; [8] 15% | [1]; at 50.0 µM 9.1% | [2]; [7] -4% | [2]; [8] -22% | [2]; at 50.0 µM -82.3% | [3]; [7] -8% | [3]; [8] 7% | [3]; at 50.0 µM -9.45% | [4]; [7] 1% | [4]; [8] -15% | [4]; at 50.0 µM 25.1% | [5]; [7] -16% | [5]; [8] -39% | [5]; at 50.0 µM -23.5% | [6]; [7] -6% | [6]; [8] -4% | [6]; at 50.0 µM -3.55%

CN(C)[C@@H]1C(=O)C(C(=O)NCNc2nc3n[nH]nc3c(=O)[nH]2)=C(O)[C@@]2(O)C(=O)C3=C(O)c4c(O)cccc4[C@@](C)(O)[C@H]3C[C@@H]12
inactive: [1]; [7] -1% | [1]; [8] 9% | [1]; at 50.0 µM -5.65% | [2]; [7] -4% | [2]; [8] 6% | [2]; at 50.0 µM 11.2% | [3]; [7] -7% | [3]; [8] 3% | [3]; at 50.0 µM -7% | [4]; [7] 1% | [4]; [8] -8% | [4]; at 50.0 µM 11.6% | [5]; [7] 7% | [5]; [8] 14% | [5]; at 50.0 µM -10.6% | [6]; [7] 1% | [6]; [8] 4% | [6]; at 50.0 µM -4.9%

Clc1nnc(Cl)s1
inactive: [1]; [7] 3% | [1]; [8] 36% | [1]; at 50.0 µM 29.1% | [2]; [7] 8% | [2]; [8] 54% | [2]; at 50.0 µM 21.6% | [3]; [7] 2% | [3]; [8] 67% | [3]; at 50.0 µM 19.4% | [4]; [7] 1% | [4]; [8] 9% | [4]; at 50.0 µM 25.9% | [5]; [7] 5% | [5]; at 50.0 µM 23.9% | [6]; [7] 5% | [6]; [8] 53% | [6]; at 50.0 µM 18.9%
active: [5]; [8] 72%

Cc1ccc(C(=O)C(CN(C)C)CN(C)C)cc1C
active: [1]; [8] 83% | [1]; at 50.0 µM 87.6% | [2]; [8] 90% | [2]; at 50.0 µM 90.2% | [3]; [8] 88% | [3]; at 50.0 µM 90.1% | [5]; [8] 94% | [5]; at 50.0 µM 87.5% | [6]; [8] 91% | [6]; at 50.0 µM 87.8%
inactive: [1]; [7] 29% | [2]; [7] 12% | [3]; [7] 9% | [4]; [7] 24% | [4]; [8] 51% | [4]; at 50.0 µM 58.1% | [5]; [7] 20% | [6]; [7] 14%

O=C(CN1CCCCC1)c1ccc(/C=C/c2ccc(Cl)cc2)cc1
active: [1]; [8] 98% | [1]; at 50.0 µM 98.6% | [2]; [8] 99% | [2]; at 50.0 µM 98.4% | [3]; [8] 98% | [3]; at 50.0 µM 97.1% | [4]; [8] 75% | [4]; at 50.0 µM 97.5% | [5]; [8] 99% | [5]; at 50.0 µM 96.8% | [6]; [8] 99% | [6]; at 50.0 µM 98.1%
inactive: [1]; [7] 7% | [2]; [7] 4% | [3]; [7] 12% | [4]; [7] -20% | [5]; [7] -13% | [6]; [7] 21%
